# Hits are enriched below; roughly 3.6% of the tested compounds scored in any of these assays.
# FAS-TE inh – FAS thioesterase (human) inhibition | P49327 | recombinant FAS-TE, OMFH fluorogenic substrate, fluorescence endpoint | inhibition, % at 15 µM | 360,000 compounds, 0.67% hits;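 active = compounds whose normalised, plate-corrected inhibition of enzyme fluorescence in the single-dose primary screen is 50% or more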;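 also: 0% = DMSO with enzyme and 100% = substrate without enzyme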
# CendR NRP1 mod – NRP-1/CendR interaction modulation. O14786. inhibition, % at 25 µM. 360,000 compounds, 0.85% hits. FAM-RPARPAR peptide binding to NRP-1, fluorescence polarization;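 active = inhibition or corrected inhibition above about 18%, plus a signal ratio from 0.5 to 1.5, limit read from the data, passing the limit was not always enough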
# CRFR2-BP antag – CRF-BP/CRF-R2 complex antagonism | HEK293 CRF-R2/CRF-BP, CRF-induced calcium fluorescence | inhibition, % at 11.8 µM | AID 588475 | 350,000 compounds, 0.59% hits;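 active = inhibition of the ligand-induced calcium signal above about 50% at the single tested concentration, limit read from the data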
# Myeloid diff 2 – myeloid differentiation induction; calls only at 10 µM; 360,000 compounds, 1% hits; ER-HoxA9 myeloid progenitors, lysozyme-GFP differentiation, flow cytometry;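 active = normalized GFP-positive differentiation at or above the plate's own cutoff, the solvent-only control mean plus 3 SD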;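 also: cells exposed to compound for four days before flow analysis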
# NadD inh – blocks S. aureus nicotinate mononucleotide adenylyltransferase; 360,000 compounds, 0.78% hits; inhibition, % at 20 µM; purified NadD enzyme, colorimetric absorbance read-out; in the data active = inhibition above about 26%
# * hit, by the source's call; i = inactive; x = no result shown; + = active, no number.
SMILES,FAS-TE inh,CendR NRP1 mod,CRFR2-BP antag,Myeloid diff 2,NadD inh
COc1ccc2cc(C(=O)C3CCCN(C(=O)c4cnn(C(C)C)c4)C3)ccc2c1 (stereo not drawn),1.8,-2.6,1.4,i,1.1
Cc1nc2c(cnn2-c2ccccc2Cl)c(=O)n1-c1ccc(N2CCC(C)CC2)cc1,17.3,12.1,-20.9,+,0.0
CNc1cncc(-c2ccccc2NC(C)=O)n1,-6.0,32.3*,x,i,-3.4
CCc1nc2ccc(C(=O)N3CCN(S(=O)(=O)CC)CC3)cn2c1N(C)C(=O)c1cccc(OC)c1,-4.5,12.9,x,i,-0.9
O=C(C1=C[C@H](c2csc3ccccc23)C[C@H](OCCCCO)O1)N1CCN(Cc2ccccc2)CC1,24.8,26.7*,-5.3,i,1.7
COC(=O)C1(C(=O)OC)C2CCCCC2N(S(=O)(=O)c2ccc(C)cc2)[C@@H]1CC(C)=O (stereo partly drawn),x,-7.2,x,i,x
CC(/C=N/Nc1nnc(C)c(=O)[nH]1)=C\c1ccccc1,-8.1,23.9*,4.9,i,7.6
COc1ccc(C(C(=O)NC2CCCC2)N(C(=O)c2ccoc2C)c2cc(C)cc(C)c2)cc1 (stereo not drawn),16.3,10.4,82.8*,i,-4.7
Cc1ccsc1/C=N/n1c(-c2cc(-c3ccccc3)n[nH]2)n[nH]c1=S,10.4,-2.7,-14.2,i,14.8
COc1ccc(CN(C)Cc2nc3scc(-c4ccccc4)c3c(=O)[nH]2)cc1OC,-0.8,-16.0,59.8*,i,0.9
CCOC(=O)CC(N)c1cccc([N+](=O)[O-])c1 (stereo not drawn),-8.2,-7.0,2.6,x,0.3
COc1ccccc1OCC(=O)Nc1sc2c(c1C(=O)NCC1CCCO1)CCC2 (stereo not drawn),21.8,4.0,11.3,+,-4.6
Cc1ccc(C)c(OCC(=O)N/N=C\c2cccn2C)c1,-0.4,35.4*,10.9,i,1.0
Cn1c(N)c(C(=O)COC(=O)Cc2ccc(Cl)cc2)c(=O)n(C)c1=O,-5.4,-0.4,16.4,i,-1.9
O=C(NCc1ccccc1Br)c1cccs1,-4.2,3.0,x,+,-6.6
Cc1ccc(S(=O)(=O)N2C[C@H]3C(=O)C[C@@H](c4cccc(Cl)c4)N(S(=O)(=O)c4ccc(C)cc4)[C@H]3C[C@H]2c2cccc(Cl)c2)cc1,22.7,-6.4,0.2,i,22.3
CC#CCCCC(=O)Nc1ccc(C(=O)O)cc1,-12.6,10.0,-30.5,i,1.0
CN(C)c1ccccc1-c1cc(NC=O)c2ncc(-c3cccc(C(F)(F)F)c3)n2c1,-160.3,123.2,x,+,23.2
O=C(CSCc1ccccc1Br)NNC(=S)NCc1ccco1,0.2,21.1*,77.2*,i,5.6
Cc1ccc(Cn2c(=N)n(CC(=O)c3ccccc3)c3ccccc32)cc1,63.7*,-0.2,-40.5,i,1.5
CCN(CC)S(=O)(=O)c1cccc(NC(=O)C2SC(=Nc3ccc(C)cc3C)C(C(=O)NC(C)COC)=C2N)c1 (stereo not drawn),24.4,-4.6,30.1,i,44.3*
COc1ccc(N2CCN(C(=O)c3ccc(NS(=O)(=O)c4ccc(F)c(F)c4)cc3)CC2)cc1,-5.1,51.2*,-0.4,i,4.3
CCc1nc2c(OCc3ccc(Cl)cc3Cl)cccn2c1N(C)C(C)=O,1.5,7.5,x,i,4.3
N=C1CCC(=N)c2c1c(O)c1ccccc1c2O,-5.9,27.1*,8.2,i,10.5
CCOc1ccc(NC(=O)CN(C)C(=O)Cc2c(C)nc3ccccc3c2C)cc1OCC,-6.4,0.6,0.2,i,2.3
SMILES,FAS-TE inh,CendR NRP1 mod,CRFR2-BP antag,Myeloid diff 2,NadD inh
C/C(=N\NC(=O)c1ccccc1NC(=O)c1ccc(Cl)cc1)c1ccncc1,28.8,2.5,71.5*,i,4.1
CC(C)(C)OC(=O)N1CCC(NC(=O)c2nc[nH]c2C(=O)N2CCc3ccccc3C2)CC1,-7.2,30.0*,-2.7,i,4.2
COc1ccc(S(=O)(=O)c2c(N)n(Cc3ccco3)c3nc4ccccc4nc23)cc1,-14.8,-56.3,-38.0,+,34.3*
COc1ccc(C(=O)Nc2cc(C(F)(F)F)ccc2-n2cncn2)cc1,3.3,-1.7,-24.8,i,5.4
COc1ccc(N2C(=O)CC(Cc3ccccc3)C2=O)cc1 (stereo not drawn),-5.4,-9.0,5.0,i,-2.0
COC(=O)c1cn(C(=O)c2ccc(Br)o2)c2ccccc12,13.6,25.2*,10.3,i,-13.8
NC(=O)CC[C@H](NC(=O)c1ccc(F)cc1)C(=O)N1CCN(Cc2ccc3c(c2)OCO3)CC1,-1.0,20.6*,1.8,i,1.6
O=C(Nc1cccc(OC(F)(F)F)c1)c1cccc2c(-c3cccnc3)coc12,31.1,-1.3,x,i,8.3
